# Screening results: PubChem, National Center for Advancing Translational Sciences (NCATS)
# Most compounds without a hit are left out; they make up all but 4.2% or so of the library.
# VDR inh = blocks the human vitamin D receptor. AID 504847. P11473. actives 0.93% (n = 400,000). Potency, µM, hits mostly inhibitors. VDR-SRC2-3 peptide fluorescence polarization, 2 h
# Target sequence (P11473 whole entry, looked up): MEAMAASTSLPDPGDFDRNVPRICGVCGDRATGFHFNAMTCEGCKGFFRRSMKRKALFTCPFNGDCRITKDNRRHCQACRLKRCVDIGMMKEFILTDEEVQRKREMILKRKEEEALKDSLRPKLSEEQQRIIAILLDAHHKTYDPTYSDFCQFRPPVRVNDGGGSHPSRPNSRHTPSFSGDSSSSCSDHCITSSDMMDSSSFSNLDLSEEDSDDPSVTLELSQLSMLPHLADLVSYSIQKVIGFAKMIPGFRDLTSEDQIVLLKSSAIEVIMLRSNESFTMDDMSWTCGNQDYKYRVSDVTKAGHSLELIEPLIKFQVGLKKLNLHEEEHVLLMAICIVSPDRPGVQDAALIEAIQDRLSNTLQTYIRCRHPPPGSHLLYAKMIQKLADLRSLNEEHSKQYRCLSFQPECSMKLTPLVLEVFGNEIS
#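 Compounds are added to VDR with labelled SRC2-3 coactivator peptide and held 2 h at room temperature. Inhibition of the VDR–peptide interaction is then read as a change in fluorescence polarization.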
# PLK1 PBD block = inhibitors of human PLK1 polo-box domain binding; P53350; Plk1 PBD binding of FITC phosphopeptide, fluorescence polarization; Potency, µM, most hits filed as inhibitors; actives 2.8% (n = 360,000); AID 720504; note: series mostly up to about 57 µM; nearly all actives have a fitted effect of over 65% in size
# ALOX12 inh = ALOX12 (human) lipoxygenase inhibition; P18054; purified 12hLO, xylenol orange hydroperoxide absorbance; Potency, µM (series often up to 108 µM), usual class: inhibitors; actives 1.1% (n = 580,000); AID 1671190
#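 Hydroperoxide product was detected by ferrous iron/xylenol orange as the 573 to 405 nm absorbance ratio. Arachidonic acid at 40 uM (final) was turned over for 30 min at room temperature by 150 nM human 12hLO, pH 7.0 Hepes buffer, after 15 min compound preincubation.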
# Sfp PPTase inh = blocks B. subtilis Sfp PPTase activity. Q9F4F7. Biochemical Sfp PPTase activity, qHTS. Potency, µM, hits mostly inhibitors. actives 3.5% (n = 310,000);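 note: the enzyme is Sfp with the accession as filed and its product quenches rhodamine fluorescence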
#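 After 15 min at room temperature with compound, 15 nM Sfp received 5 uM rhodamine-CoA plus 12.5 uM BHQ-2-ybbR (50 mM Hepes pH 7.6, 10 mM MgCl2). Rate came from the fluorescence difference over 30 min, ex 525/em 598 nm.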
# Numbers stand for hits; i = inactive; ? = inconclusive; nt = no result shown. Calls come from the whole dose curve; as a rule, active = well fitted curve in the direction sought with a large enough effect; inconclusive = small, poorly fitted or top-dose-only effect, or another doubt; inactive = no such curve, though single readings can be large; an effect the other way counts as inactive or inconclusive.
SMILES,VDR inh,PLK1 PBD block,ALOX12 inh,Sfp PPTase inh
Cc1ccc(N2C(=O)Nc3ccccc3C2(O)C(=O)NCCCOC(C)C)cc1C (stereo not given),i,i,i,i
CCN(C(=O)C1CCN(c2ncnc3c2nc2n3CCCCC2)CC1)c1cccc(Cl)c1,i,nt,i,nt
O=C1c2oc3ccc(Cl)cc3c(=O)c2C(c2ccccn2)N1CCCN1CCOCC1 (stereo not given),?,?,i,25µM
COc1ccc(OC(C)C(=O)Nc2ccc(F)cc2F)cc1 (stereo not given),i,21µM,i,i
CCCN(Cc1ccc(OC)cc1)Cc1cc(=O)n2[nH]c(-c3cccc(C)c3)cc2n1,nt,nt,i,nt
COc1ccc(Cn2c3nc4ccccc4nc3c3c(=O)n(Cc4ccco4)cnc32)cc1,nt,nt,nt,4.47µM
CN(CCO)c1ccc(C=NNc2ccc([N+](=O)[O-])cc2S(=O)(=O)Nc2ccccc2C(=O)O)cc1,79.4µM,21.2µM,39.8µM,nt
COc1ccccc1NCC(=O)c1ccc(Cl)cc1,79µM,i,?,50µM
COc1ccc(NC(=O)Cn2c(=O)n(-c3ccc(OC)c(OC)c3)c(=O)c3ccccc32)cc1,i,nt,i,nt
CCOc1ccc(OCC)c(NC(=O)C2CCN(S(=O)(=O)c3cn(C)cn3)CC2)c1,i,nt,i,nt
COc1ccccc1Nc1nc(C)cc(C)c1C(N)=O,i,i,i,i
CCOC(=O)c1[nH]c2c(OCC)nc(OCC)nc2c1Br,i,i,?,nt
CC1(C)C(C#N)=C(N)Oc2c1c(=O)oc1ccccc21,i,i,i,i
COc1ccc(/C(C)=N/N=C2/NC(=O)CC(C(=O)O)S2)cc1 (stereo not given),?,11.9µM,i,i
Cc1cccc(NC(=O)C2CCCN(c3cnccn3)C2)c1 (stereo not given),i,i,i,i
COc1ccc2nc(-n3c(O)c(C4=c5ccccc5=NC4=O)[nH]c3=S)sc2c1,i,?,i,50.1µM
Cc1ccc(C(=O)NNc2c3ccccc3nc3ccccc23)cc1,i,i,i,25µM
CCC(C)(C)n1nnnc1C(c1cc2ccc(OC)cc2[nH]c1=O)N1CCc2ccccc2C1 (stereo not given),i,?,?,4.5µM
N#CCSc1nnc(C2CCCCC2)n1-c1ccccc1,i,i,i,i
O=C(Nc1cccc(C(=O)N2CCN(c3ccc(F)cc3)CC2)c1)c1nsc2ccccc12,i,nt,i,nt
CCN(CC)Cc1cnc2c(C(=O)N(C)C3Cc4ccccc4C3)cnn2c1,nt,nt,i,nt
COc1cccc(OC)c1OCCCN1CCC(Cc2ccccc2)CC1,i,i,11µM,i
O=C(CNc1nc(Cl)nc2nc[nH]c12)NCCc1c[nH]c2ccccc12,nt,nt,i,nt
CSc1nc(N(C)NC(=O)c2ccc(Cl)cc2)c2ccccc2n1,i,i,i,50µM
COc1ccc(C(=O)NNC2=NC(C)(C)Cc3ccccc32)cc1,i,i,i,i
SMILES,VDR inh,PLK1 PBD block,ALOX12 inh,Sfp PPTase inh
CCCn1cc(S(=O)(=O)c2ccc(Cl)cc2)c(=O)c2cc(OC)ccc21,?,3µM,i,i
CNC(=O)c1sc2ncccc2c1-n1cccc1,i,nt,i,nt
CN(C)/C=C/C=C1C(=O)CCCC1=O,i,i,i,i
O=C(c1cc2ccccc2oc1=O)N(Cc1cccs1)Cc1cccs1,?,15µM,i,i
O=C(CSc1nnc(SCc2ccccc2)s1)N/N=C/C=C/c1ccccc1[N+](=O)[O-],i,i,i,i
O=S1(=O)N=C(Nc2nncs2)c2ccccc21,i,23.8µM,?,50.1µM
Cc1ccccc1C(=O)N1C(C(=O)NCc2ccccc2)COC12CCN(C(=O)c1ccco1)CC2 (stereo not given),nt,nt,i,nt
COc1ccc(NS(=O)(=O)c2ccc3oc(SC)nc3c2)cc1,i,21µM,?,50µM
COc1ccc(NC(=O)CN2CCN(c3ccc(F)cc3)CC2)cc1,i,29.9µM,i,i
COC(=O)Cn1cc(C(=O)C2CC2)c2ccccc21,i,i,i,i
N#Cc1ccc2c(c1)OCCO2,nt,nt,8.91µM,nt
CCC(C)(C)n1nnnc1C(c1cc2ccc(OC)cc2[nH]c1=O)N1CCCCC1 (stereo not given),i,i,?,i
S=c1[nH]nc(C2CCCCC2)n1/N=C/c1ccccc1Br,i,11.9µM,?,i
CC(C)C(Sc1nc(-c2ccccc2)cc(-c2ccccc2)c1C#N)C(=O)O (stereo not given),i,18.9µM,?,i
O=C(NC(=S)NC12CC3CC(CC(C3)C1)C2)c1ccc(F)cc1,i,i,22µM,nt
Cc1oc(-c2cccs2)nc1CN1CCCC(c2ccn[nH]2)C1 (stereo not given),nt,nt,i,nt
CCN(CC)C(=O)[C@@]1(c2ccccc2)C[C@@H]1CN,i,nt,nt,i
COc1ccc(/C=C2/NC(=O)N(Cc3ccccc3F)C2=O)cc1OC,i,i,i,i
COC(=O)N1C(=O)[C@@](c2ccccc2)(C2CCCCC2)N1C(=O)OC,?,?,i,i
COc1ccc(OCC(=O)N/N=C2\CCCCc3ccccc32)cc1,i,11µM,i,i
O=C1CCCCCN1Cc1ccccc1,i,30µM,i,i
Cc1coc2c1C(=O)C(=O)c1c-2ccc2c(C)cccc12,?,?,?,i
CCC(C)(C)C1CCc2c(sc(NC(=O)C3c4ccccc4Oc4ccccc43)c2C(N)=O)C1 (stereo not given),i,nt,i,nt
CCOC(=O)c1c(NC(=O)c2cc(-c3cccc(OC)c3)on2)sc2c1CCCC2,79µM,nt,?,nt
O=C(NC1CCCCCC1)c1ccc2c(c1)CC(=O)N2Cc1ccc(F)cc1,nt,nt,i,nt
SMILES,VDR inh,PLK1 PBD block,ALOX12 inh,Sfp PPTase inh
O=C(Nc1ccnn1C1CCN(Cc2ccccc2)CC1)C1CCOC1 (stereo not given),i,i,i,i
CC(C)(C)C1CCc2nc(NC(=O)Cc3ccc(Cl)cc3)sc2C1 (stereo not given),i,nt,?,nt
CC(NC(=O)Cn1cc(C(=O)C2CC2)c2ccccc21)c1ccccc1 (stereo not given),i,29.9µM,i,i
CC(C)Oc1ccc(C(=O)N/N=C/c2ccc(-c3ccc(S(=O)(=O)Nc4ncccn4)cc3)o2)cc1,i,?,i,79.4µM
CN(C)S(=O)(=O)c1cccc(C(=O)OCC(=O)Nc2sccc2C#N)c1,i,i,nt,79µM
c1ccc(Sc2ncccn2)nc1,i,27µM,?,i
O=C(NCc1ccc(F)cc1)C1CCC(=O)N1CCc1ccccc1 (stereo not given),i,i,i,i
